Results filed as inconclusive are left out. Activity calls are given as the source filed them. Unless noted, calls follow the shape of the dose curve; as a rule, active = well fitted curve in the direction sought with a large enough effect; inconclusive = small, poorly fitted or top-dose-only effect, or another doubt; inactive = no such curve, though single readings can be large; an effect the other way counts as inactive or inconclusive.
Legend:
[1] = target: Lysosomal acid glucosylceramidase (Homo sapiens) (UniProt P04062); test: Glucocerebrosidase-p2 (AID 348; in the data active = potency below about 10 µM; also: potency is read from the fitted curve at half-maximal effect); conditions: purified GBA, blue fluorogenic substrate, 40 min
Lysosomal acid glucosylceramidase (Homo sapiens), sequence (P04062 whole entry, looked up): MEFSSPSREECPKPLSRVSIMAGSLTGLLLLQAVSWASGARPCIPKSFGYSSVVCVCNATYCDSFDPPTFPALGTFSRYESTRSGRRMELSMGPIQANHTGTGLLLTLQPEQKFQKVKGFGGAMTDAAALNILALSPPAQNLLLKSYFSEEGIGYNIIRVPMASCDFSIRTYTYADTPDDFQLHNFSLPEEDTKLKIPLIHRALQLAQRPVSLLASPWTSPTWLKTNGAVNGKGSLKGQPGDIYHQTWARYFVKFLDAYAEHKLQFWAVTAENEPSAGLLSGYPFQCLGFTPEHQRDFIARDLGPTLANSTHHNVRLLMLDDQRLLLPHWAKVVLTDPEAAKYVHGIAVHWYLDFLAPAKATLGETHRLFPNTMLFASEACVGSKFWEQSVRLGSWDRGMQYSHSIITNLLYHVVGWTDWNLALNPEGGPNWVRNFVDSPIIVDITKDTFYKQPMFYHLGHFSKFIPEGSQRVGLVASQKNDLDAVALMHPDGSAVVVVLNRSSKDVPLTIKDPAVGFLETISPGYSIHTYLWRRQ
In short: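 Normal human glucocerebrosidase (0.2 nM) with blue fluorogenic substrate (80 uM final) in citrate/phosphate pH 5.9 with 10mM sodium taurocholate, 0.01% tween-20; 40 min RT, NaOH/glycine stop; fluorescence Ex 365/Em 440; AC50 from a titration from 0.6 nM upwards.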

[2] = AP1 Signaling Pathway (AID 357; active = well fitted curve in either direction with a large enough effect, not every such curve was filed as active;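 also: ME-180 reporter cells stimulated with EGF at its EC50 level; % is scaled to controls: 0 for no effect and ±100 for the full control effect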); conditions: ME-180 AP-1-bla reporter, EGF-induced, beta-lactamase ratio, 5 h; at 7.69 µM (top of the series) unless noted
In short: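 Modulation of EGF-driven AP-1 transcription was assessed with a beta-lactamase reporter in ME-180 cells. Compound and EC50 EGF were co-incubated 5 hours at 37 °C before 2.5-hour CCF4 loading at room temperature and dual-emission reading.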

[3] = NFAT Signaling Pathway (AID 444; active = well fitted curve in either direction with a large enough effect, not every such curve was filed as active;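 also: carbachol stimulus at about its EC50 of 1 µM final; % is scaled to controls: 0 for no effect and ±100 for the full control effect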); conditions: Jurkat NFAT-bla M1, carbachol, beta-lactamase ratio, 5 h; at 7.69 µM (top of the series) unless noted
In short: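 Jurkat cells carrying an NFAT-driven β-lactamase reporter and co-transfected muscarinic M1 receptor were treated with compound plus carbachol (1 uM final, an EC50 level) for 5 h at 37 °C. CCF4 loading followed for 1 h at RT; 460/530 nm ratio gave %activity.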

[4] = Stat Signaling Pathway (AID 446; active = well fitted curve in either direction with a large enough effect, not every such curve was filed as active;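 also: ME-180 cervical cancer cells given 40 pM IL-6 alongside compound; SIE-controlled beta-lactamase reporter measured as 460/530 nm FRET emission ratio; % is scaled to controls: 0 for no effect and ±100 for the full control effect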); conditions: ME-180 SIE beta-lactamase reporter, IL-6 stimulated, 5 h; at 7.69 µM (top of the series) unless noted
In short: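 Compound effects on IL-6-induced STAT reporter activity were measured in ME-180 cells. After overnight culture, cells were co-treated with 40 pM IL-6 for 5 hrs before beta-lactamase substrate loading at room temperature.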

[5] = target: Glucocorticoid receptor (Homo sapiens) (UniProt P04150); test: GR-GFP Redistribution (AID 450;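 active = compounds whose dose series gives a full or clear partial fitted curve of increased nuclear translocation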; also: potency is read from the fitted curve at half-maximal effect); conditions: U2OS GR-GFP nuclear translocation, laser cytometry, 2 h
Glucocorticoid receptor (Homo sapiens), sequence (P04150 whole entry, looked up, the tested form may be a part): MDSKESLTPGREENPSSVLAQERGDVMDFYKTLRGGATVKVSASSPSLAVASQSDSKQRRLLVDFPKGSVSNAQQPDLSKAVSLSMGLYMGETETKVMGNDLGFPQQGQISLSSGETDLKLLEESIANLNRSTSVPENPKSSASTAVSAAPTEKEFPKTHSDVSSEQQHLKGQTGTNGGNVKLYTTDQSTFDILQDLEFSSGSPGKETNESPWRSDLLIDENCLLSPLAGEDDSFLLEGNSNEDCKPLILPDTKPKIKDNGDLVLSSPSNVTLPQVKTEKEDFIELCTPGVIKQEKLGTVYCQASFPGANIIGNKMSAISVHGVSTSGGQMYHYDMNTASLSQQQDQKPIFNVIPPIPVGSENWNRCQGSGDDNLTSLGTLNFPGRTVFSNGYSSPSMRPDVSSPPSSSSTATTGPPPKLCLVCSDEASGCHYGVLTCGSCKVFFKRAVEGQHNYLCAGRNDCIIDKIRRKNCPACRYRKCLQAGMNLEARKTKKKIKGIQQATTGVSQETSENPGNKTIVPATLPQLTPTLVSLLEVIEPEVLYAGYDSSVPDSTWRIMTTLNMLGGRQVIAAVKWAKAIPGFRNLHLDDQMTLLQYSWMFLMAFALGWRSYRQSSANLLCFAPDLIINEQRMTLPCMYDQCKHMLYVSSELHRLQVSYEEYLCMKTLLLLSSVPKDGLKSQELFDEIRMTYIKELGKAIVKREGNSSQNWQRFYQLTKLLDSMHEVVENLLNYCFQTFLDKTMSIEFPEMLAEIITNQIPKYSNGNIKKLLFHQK

[6] = target: Glucocorticoid receptor (Homo sapiens) (UniProt P04150); test: GR-EFC Redistribution (AID 451; calls by dose curve; also: potency is read from the fitted curve at half-maximal effect); conditions: CHO-K1 GR-EFC translocation, beta-gal luminescence, 2 h
In short: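 CHO-K1 cells stably expressing nuclear-localized β-gal enzyme acceptor and GR fused C-terminally to the enzyme donor fragment; ligand-driven nuclear translocation restores β-gal by complementation. Compounds titrated up to 46 uM final, 2 h at 37 °C; luminescence read.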

[7] = target: Mitogen-activated protein kinase 10 (Mus musculus) (UniProt Q61831); test: JNK3 AlphaScreen Assay (AID 530; active = well fitted curve in either direction with a large enough effect, not every such curve was filed as active;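 also: kinase came from lysate of stimulated human HepG2 cells; signal reports phosphorylation of biotinylated GST-cJun 1-79 at Ser73 with 10 µM ATP; % is scaled to controls: 0 for no effect and ±100 for the full control effect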); conditions: JNK3 lysate, c-Jun phosphorylation; series mostly up to 57.1 µM
In short: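 Phosphorylation of biotinylated GST-cJun(1-79) at Ser73 is measured by AlphaScreen proximity luminescence. Enzyme is JNK3 in HepG2 lysates activated with interleukin-1beta and tumor necrosis factor alpha; ATP is 10 uM final.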

[8] = qHTS Assay for Lipid Storage Modulators (AID 1519; calls by dose curve); conditions: Drosophila S3 cells, BODIPY lipid droplet/cell ratio, laser cytometry, cells loaded with oleic acid; for activity change, negative = inhibition: at 57.5 µM (top of the series)
In short: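 Cells seeded at 5,000 per well were treated with compounds over a concentration series and loaded with oleic acid (400 uM, as added). Lipid droplet fluorescence (488 nm excitation, 500-530 nm channel) was read by laser-scanning cytometry and normalized to 20 uM Triacsin C.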

[9] = target: Dual specificity protein kinase CLK4 (Homo sapiens) (UniProt Q9HAZ1); test: qHTS Assay for Inhibitors of CDC-like Kinase 4 (Kinase-Glo Assay) (AID 1770); conditions: recombinant Clk4, Kinase-Glo ATP depletion luminescence; series mostly up to 66.7 µM; also: nearly all actives have a fitted effect of over 65% in size; also: potency is read from the fitted curve at half-maximal effect
Dual specificity protein kinase CLK4 (Homo sapiens), sequence (Q9HAZ1 whole entry, looked up): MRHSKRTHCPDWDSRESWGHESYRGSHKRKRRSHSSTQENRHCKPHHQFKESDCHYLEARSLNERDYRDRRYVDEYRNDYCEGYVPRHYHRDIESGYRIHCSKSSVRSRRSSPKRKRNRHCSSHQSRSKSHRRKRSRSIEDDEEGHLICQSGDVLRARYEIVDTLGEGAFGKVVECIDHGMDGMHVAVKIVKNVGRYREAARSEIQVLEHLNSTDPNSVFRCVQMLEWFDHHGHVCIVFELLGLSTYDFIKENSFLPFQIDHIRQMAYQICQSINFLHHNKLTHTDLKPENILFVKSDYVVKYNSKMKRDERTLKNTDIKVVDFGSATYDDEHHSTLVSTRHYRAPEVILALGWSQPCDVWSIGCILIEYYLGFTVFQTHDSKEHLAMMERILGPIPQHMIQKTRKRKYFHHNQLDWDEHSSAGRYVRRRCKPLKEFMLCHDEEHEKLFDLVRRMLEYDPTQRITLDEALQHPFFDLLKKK
In short: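 Recombinant human Clk4 (25 nM) phosphorylated RS repeat peptide (100 uM) with 1 uM ATP in Tris pH 7.5/MgCl2/EGTA/DTT/Triton buffer for 4.5 h at room temperature. Residual ATP was quantified by Kinase-Glo luciferase luminescence.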

[10] = target: Dual specificity protein kinase CLK4 (Homo sapiens) (UniProt Q9HAZ1); test: qHTS Assay for Inhibitors of CDC-like Kinase 4 (ADP-Glo Assay) (AID 1771); conditions: recombinant CLK4, ADP-Glo luminescence; series mostly up to 80 µM; also: nearly all actives have a fitted effect of over 70% in size; also: potency is read from the fitted curve at half-maximal effect
In short: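 Compounds are pin-transferred onto substrate mix (100 uM RS peptide, 1 uM ATP), then 25 nM Clk4 is added. After 1 hr at room temperature, ADP-Glo reagent runs 45 min, detection reagent 30 min, then luminescence is read.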

[11] = target: Dual specificity protein kinase CLK4 (Homo sapiens) (UniProt Q9HAZ1); test: qHTS Assay for Inhibitors of CDC-like Kinase 4 (ADP-FP Assay) (AID 1795); conditions: Transcreener ADP fluorescence polarization; series mostly up to 50 µM; also: nearly all actives have a fitted effect of over 60% in size; also: potency is read from the fitted curve at half-maximal effect
In short: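 Recombinant human Clk4 (6.25 nM) phosphorylated RS repeat peptide (100 uM) with 1 uM ATP in Tris pH 7.5/MgCl2/EGTA/DTT/Triton buffer for one hour. ADP was quantified by Transcreener competitive fluorescence polarization against an ADP calibration curve.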

[12] = target: Ubiquitin carboxyl-terminal hydrolase 1 (Homo sapiens) (UniProt O94782); test: Inhibitors of USP1/UAF1: Pilot qHTS (AID 504865); conditions: purified USP1/UAF1, Ub-rhodamine cleavage fluorescence; series mostly up to 54.9 µM;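 also: rhodamine fluorescence freed from ubiquitin-rhodamine substrate followed over time; top concentration of the series differs between compounds; % is scaled to controls: 0 for no effect and ±100 for the full control effect; nearly all actives have a fitted effect of over 35% in size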
Ubiquitin carboxyl-terminal hydrolase 1 (Homo sapiens), sequence (O94782 whole entry, looked up): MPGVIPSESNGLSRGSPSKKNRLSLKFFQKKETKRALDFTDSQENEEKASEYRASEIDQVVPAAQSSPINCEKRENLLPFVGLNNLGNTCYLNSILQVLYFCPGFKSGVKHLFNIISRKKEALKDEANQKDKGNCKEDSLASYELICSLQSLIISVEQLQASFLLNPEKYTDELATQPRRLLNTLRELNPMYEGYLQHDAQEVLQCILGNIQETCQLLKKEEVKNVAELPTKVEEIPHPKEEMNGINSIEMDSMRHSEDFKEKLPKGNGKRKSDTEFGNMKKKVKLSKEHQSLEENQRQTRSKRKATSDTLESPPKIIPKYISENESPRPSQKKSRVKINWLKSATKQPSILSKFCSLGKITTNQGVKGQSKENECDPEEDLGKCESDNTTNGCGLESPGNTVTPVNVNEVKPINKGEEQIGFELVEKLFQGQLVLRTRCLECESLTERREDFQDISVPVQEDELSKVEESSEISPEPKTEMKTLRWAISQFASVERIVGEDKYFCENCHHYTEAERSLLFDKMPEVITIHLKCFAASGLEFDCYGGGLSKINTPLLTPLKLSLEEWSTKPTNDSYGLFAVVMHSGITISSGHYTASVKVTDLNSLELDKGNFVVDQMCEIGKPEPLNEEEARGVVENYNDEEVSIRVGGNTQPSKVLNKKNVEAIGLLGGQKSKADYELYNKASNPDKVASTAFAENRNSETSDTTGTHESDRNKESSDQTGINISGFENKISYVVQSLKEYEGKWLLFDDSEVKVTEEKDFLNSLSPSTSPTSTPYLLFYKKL
In short: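 USP1/UAF1 complex (1nM) preincubated with compound 15 min at room temperature, then Ub-Rho substrate (150nM final) added. Fluorescence read kinetically at 480/540 nm, 6 reads every 60 seconds. Buffer: 50mM HEPES pH 7.8, 0.5mM EDTA, 0.1 mg/ml BSA, 1mM TCEP, 0.01% Tween-20.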

[13] = Primary qHTS for small molecule stabilizers of the endoplasmic reticulum resident proteome: Secreted ER Calcium Modulated Protein (SERCaMP) assay (AID 1508630); conditions: SH-SY5Y GLuc-SERCaMP (Gaussia luciferase released on ER calcium loss) secretion, thapsigargin, luminescence; series mostly up to 38.4 µM; also: % is scaled to controls: 0 for no effect and ±100 for the full control effect
In short: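 The SH-SY5Y reporter protocol was run at 3 concentrations up to 38.3 uM (primary) or 11 concentrations (follow-up): 16 h compound, 100 nM thapsigargin for 4 h, then extracellular luciferase luminescence.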

[14] = target: Cytochrome P450 1A2 (Homo sapiens) (UniProt P05177); test: p450-cyp1a2 (AID 410; calls by dose curve; also: potency is read from the fitted curve at half-maximal effect); conditions: recombinant CYP1A2, luciferin-ME demethylation, luminescence; series mostly up to 57 µM
Cytochrome P450 1A2 (Homo sapiens), sequence (P05177 whole entry, looked up): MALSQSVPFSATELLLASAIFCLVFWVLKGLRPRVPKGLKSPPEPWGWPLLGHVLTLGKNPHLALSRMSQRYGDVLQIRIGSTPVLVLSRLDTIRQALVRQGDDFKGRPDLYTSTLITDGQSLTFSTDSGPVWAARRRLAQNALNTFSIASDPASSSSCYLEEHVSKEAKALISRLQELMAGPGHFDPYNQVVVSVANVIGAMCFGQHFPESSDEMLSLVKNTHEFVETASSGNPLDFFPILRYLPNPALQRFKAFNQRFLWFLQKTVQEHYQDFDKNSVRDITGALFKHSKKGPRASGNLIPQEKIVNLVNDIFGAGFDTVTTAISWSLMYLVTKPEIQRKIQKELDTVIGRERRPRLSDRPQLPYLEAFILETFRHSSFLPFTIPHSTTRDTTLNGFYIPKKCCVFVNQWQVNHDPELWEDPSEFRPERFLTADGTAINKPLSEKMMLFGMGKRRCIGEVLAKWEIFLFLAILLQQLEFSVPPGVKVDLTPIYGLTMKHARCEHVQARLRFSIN
In short: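 O-Demethylation of luciferin 6' methyl ether by human CYP1A2 is monitored as luciferase luminescence. Substrate sits at Km (100uM); enzyme is 20nM. Values are scaled to 57 uM furafylline as maximal inhibition.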

[15] = target: Cytochrome P450 3A4 (Homo sapiens) (UniProt P08684); test: qHTS Assay for Inhibitors and Substrates of Cytochrome P450 3A4 (AID 884); conditions: recombinant CYP3A4, Luciferin-PPXE luminescence; series mostly up to 57.1 µM; also: % is scaled to controls: 0 for no effect and ±100 for the full control effect; nearly all actives have a fitted effect of over 50% in size
Cytochrome P450 3A4 (Homo sapiens), sequence (P08684 whole entry, looked up): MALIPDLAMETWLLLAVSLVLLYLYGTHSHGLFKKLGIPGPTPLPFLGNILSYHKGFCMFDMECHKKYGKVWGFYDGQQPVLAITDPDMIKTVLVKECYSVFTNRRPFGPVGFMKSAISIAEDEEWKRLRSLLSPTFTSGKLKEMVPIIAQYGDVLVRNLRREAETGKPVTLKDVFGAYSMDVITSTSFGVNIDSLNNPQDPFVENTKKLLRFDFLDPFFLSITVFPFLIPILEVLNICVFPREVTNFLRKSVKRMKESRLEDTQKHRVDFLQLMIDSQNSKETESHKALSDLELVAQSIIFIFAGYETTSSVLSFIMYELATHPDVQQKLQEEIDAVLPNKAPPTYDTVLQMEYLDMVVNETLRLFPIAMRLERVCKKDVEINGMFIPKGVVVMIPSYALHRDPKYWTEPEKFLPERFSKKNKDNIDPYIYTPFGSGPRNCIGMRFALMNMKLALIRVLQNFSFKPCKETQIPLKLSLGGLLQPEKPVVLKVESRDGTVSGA
In short: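 Luminescent readout of luciferin produced by CYP3A4 (20 nM) dealkylation of Luciferin-PPXE, 25 uM (its KM). NADPH-driven reaction ran 60 min at RT after 10 min compound preincubation; data scaled to 57 uM ketoconazole as 100% inhibition.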

[16] = target: 3',5'-cyclic-AMP phosphodiesterase 4B (Homo sapiens) (UniProt Q07343); test: qHTS Assay for Inhibitors of PDE-IV (AID 607; active = well fitted activation curve with a large enough effect in the main read-out, with a control signal flat, not every such curve was filed as active; also: % of control where 0% means no effect); conditions: HEK293 ACTOne CNG channel cells, membrane potential fluorescence; series mostly up to 22.9 µM
3',5'-cyclic-AMP phosphodiesterase 4B (Homo sapiens), sequence (Q07343 whole entry, looked up): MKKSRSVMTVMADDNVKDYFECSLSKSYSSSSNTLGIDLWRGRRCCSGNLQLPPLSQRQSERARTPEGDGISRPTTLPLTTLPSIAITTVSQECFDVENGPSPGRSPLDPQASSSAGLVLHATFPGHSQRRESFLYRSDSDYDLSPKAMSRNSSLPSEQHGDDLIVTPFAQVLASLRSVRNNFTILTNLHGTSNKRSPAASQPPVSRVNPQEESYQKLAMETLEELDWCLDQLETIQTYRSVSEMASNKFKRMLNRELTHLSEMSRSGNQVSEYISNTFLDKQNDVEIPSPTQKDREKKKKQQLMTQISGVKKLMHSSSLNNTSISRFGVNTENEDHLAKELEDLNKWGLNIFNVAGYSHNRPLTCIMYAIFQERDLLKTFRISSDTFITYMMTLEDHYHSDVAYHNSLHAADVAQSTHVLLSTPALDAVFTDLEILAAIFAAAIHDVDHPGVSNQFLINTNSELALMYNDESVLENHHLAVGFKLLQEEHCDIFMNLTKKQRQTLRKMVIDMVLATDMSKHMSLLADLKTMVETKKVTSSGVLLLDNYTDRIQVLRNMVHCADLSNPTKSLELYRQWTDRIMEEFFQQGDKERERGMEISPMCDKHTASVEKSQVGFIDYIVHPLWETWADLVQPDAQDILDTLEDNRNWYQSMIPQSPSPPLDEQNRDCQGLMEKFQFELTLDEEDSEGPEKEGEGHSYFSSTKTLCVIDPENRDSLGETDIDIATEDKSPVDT
In short: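 ACTOne HEK293 cells carry a modified cAMP-gated CNG channel and express endogenous PDE4; plated 1000 cells/well, compounds up to 22.9 uM final. Membrane-potential dye fluorescence (ex 535/em 590) was read; parental cells received 10 uM forskolin + 100 uM RO 20-1724.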

[17] = target: Cytochrome P450 3A4 (Homo sapiens) (UniProt P08684); test: qHTS Assay for Activators of Cytochrome P450 3A4 (AID 885); conditions: recombinant CYP3A4, Luciferin-PPXE luminescence, 60 min; series mostly up to 57.1 µM; also: nearly all actives have a fitted effect of over 65% in size
In short: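 CYP3A4 activity: Luciferin-PPXE O-dealkylation, 25uM substrate, 200mM KPO4, RT throughout. Read-out is luciferase luminescence; higher values reflect activation.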

[18] = target: Cytochrome P450 2C19 (Homo sapiens) (UniProt P33261); test: qHTS Assay for Inhibitors and Substrates of Cytochrome P450 2C19 (AID 899); conditions: recombinant CYP2C19, luciferin-H EGE luminescence; series mostly up to 57.1 µM; also: potency is read from the fitted curve at half-maximal effect; nearly all actives have a fitted effect of over 60% in size
Cytochrome P450 2C19 (Homo sapiens), sequence (P33261 whole entry, looked up): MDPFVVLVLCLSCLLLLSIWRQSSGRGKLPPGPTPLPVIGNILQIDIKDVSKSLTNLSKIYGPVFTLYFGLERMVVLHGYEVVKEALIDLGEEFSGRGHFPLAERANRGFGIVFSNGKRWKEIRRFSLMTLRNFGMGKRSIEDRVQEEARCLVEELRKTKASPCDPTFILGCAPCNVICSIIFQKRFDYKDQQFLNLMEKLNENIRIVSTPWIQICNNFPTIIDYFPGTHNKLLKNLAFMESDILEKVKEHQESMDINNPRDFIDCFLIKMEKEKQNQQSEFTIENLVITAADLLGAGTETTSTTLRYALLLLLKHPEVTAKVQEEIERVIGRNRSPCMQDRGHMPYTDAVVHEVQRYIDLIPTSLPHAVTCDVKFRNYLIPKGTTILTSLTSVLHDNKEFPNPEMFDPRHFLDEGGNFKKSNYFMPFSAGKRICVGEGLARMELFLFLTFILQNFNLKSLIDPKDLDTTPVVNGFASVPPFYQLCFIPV
In short: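 NADPH-dependent conversion of Luciferin-H EGE (10uM, at KM) by 5nM enzyme in 50mM KPO4, 60 min at 37C following 10 min compound preincubation. Stopped with luciferin detection buffer; luminescence read after 20 min.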

[19] = qHTS Assay for Identification of Small Molecule Agonists for Hypoxia Response Element Signaling Pathway (AID 914; active = well fitted activation curve with a large enough effect in the signal ratio, with a control signal flat, not every such curve was filed as active; the % refers to the signal ratio; also: potency is read from the fitted curve at half-maximal effect); conditions: ME-180 (cervical carcinoma) HRE-bla reporter, beta-lactamase ratio, CoCl2, 17 h; activation: stronger effect = higher value
In short: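 Compounds in a titration series were added to ME-180 reporter cells alongside an EC50 level of CoCl2. After 17 hours, beta-lactamase activity was read as the 460nm/530nm emission ratio of CCF4, giving AC50 values.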

[20] = measured here: cell count channel max response
[21] = measured here: lipid channel max response

COc1cccc(Nc2ncc3nc(-c4ccccc4)c(=O)n(Cc4cccs4)c3n2)c1
20.3%: max response [8, 20]
24.9%: max response [8, 21]
inactive: Potency [1] > 11.4 µM | activity change, negative = inhibition [2] -7.2% | activity change, negative = inhibition [3] -11.8% | activity, negative = inhibition [4] 21.9% | Potency [5] > 9.22 µM | Potency [6] > 46 µM | outcome [7] | activity change, negative = inhibition [8] 5.46% | Potency [9] | Potency [10] | Potency [11] | Potency [12] | Potency [13]

COc1ccc(-c2nc3cnc(N4CCN(C)CC4)nc3n(Cc3ccc(F)cc3)c2=O)cc1
inactive: Potency [1] > 11.4 µM | Potency [5] > 9.22 µM | Potency [6] > 46 µM | Potency [15] | activity change, negative = inhibition [8] 0.278% | Potency [9] | Potency [10] | Potency [11] | Potency [12] | Potency [13]
active: activity change, negative = inhibition [2] 99.5% [activator] | Potency [14] 10 µM | activity change, negative = inhibition [3] 113% [activator]
11.6%: max response [8, 20]
10.9%: max response [8, 21]

Cc1nc2cnc(N(C)C)nc2n(C[C@H]2CCCO2)c1=O
inactive: Potency [1] > 11.4 µM | activity change, negative = inhibition [2] -5.35% | activity change, negative = inhibition [3] -4.67% | activity, negative = inhibition [4] -0.622% | Potency [5] > 9.22 µM | Potency [6] > 46 µM | outcome [7] | activity change, negative = inhibition [8] 2.86% | Potency [9] | Potency [10] | Potency [11] | Potency [12] | Potency [13]
13.4%: max response [8, 21]
10.5%: max response [8, 20]

Cc1noc(C)c1-c1ccc2ncnc(Nc3ccc(F)cc3)c2c1
inactive: Potency [1] > 11.4 µM | activity change, negative = inhibition [2] -20.2% | activity, negative = inhibition [4] -24.6% | Potency [5] > 46 µM | Potency [6] > 46 µM | outcome [7] | Potency [16] | Potency [17] | activity change, negative = inhibition [8] 6.07% | Potency [12] | Potency [13]
23.8%: max response [8, 20]
active: Potency [14] 3.98 µM | Potency [9] 4.47 µM | Potency [10] 6.31 µM | Potency [11] 3.16 µM
29.1%: max response [8, 21]

COc1cccc(-c2nc(NCc3ccccc3)c3ccccc3n2)c1
active: Potency [14] 3.16 µM | Potency [18] 3.98 µM | Potency [9] 6.31 µM | Potency [10] 6.31 µM | Potency [11] 2.24 µM
2.86%: max response [8, 21]
inactive: Potency [1] > 11.4 µM | activity change, negative = inhibition [2] -17.6% | activity change, negative = inhibition [3] 0.742% | activity, negative = inhibition [4] -12.9% | Potency [6] > 46 µM | outcome [7] | Potency [17] | activity change, negative = inhibition [8] -4.54% | Potency [12] | Potency [13]
10.5%: max response [8, 20]

CC(=O)NCCNc1ncnc2ccc(-c3c(C)noc3C)cc12
29.5%: max response [8, 21]
inactive: Potency [1] > 11.4 µM | activity change, negative = inhibition [2] 12.8% | activity, negative = inhibition [4] -17.9% | Potency [5] > 46 µM | Potency [6] > 46 µM | outcome [7] | Potency [16] | Potency [17] | activity change, negative = inhibition [8] 3.36% | Potency [12] | Potency [13]
28.8%: max response [8, 20]
active: Potency [14] 15.8 µM | Potency [19] 3.16 µM | Potency [9] 7.08 µM | Potency [10] 6.31 µM | Potency [11] 7.08 µM

Source: PubChem BioAssay (NCATS)
